# Screening results (PubChem BioAssay)
# EPAC2 ag: qHTS for Agonist of cAMP-regulated guanine nucleotide exchange factor 4 (EPAC2): primary screen; Rap guanine nucleotide exchange factor 4 (Homo sapiens), Q8WZA2; EPAC2 activation, biochemical qHTS; response scale: 100% = 6.5 mM cAMP response; Potency, µM (top dose mostly 154 µM), inactives show top-dose activation, hits mostly activators; 360,000 compounds, 0.079% hits; AID 720711, 2013; also: potency is read from the fitted curve at half-maximal effect; nearly all actives have a fitted effect of over 50% in size
# Target sequence (Q8WZA2 whole entry, looked up): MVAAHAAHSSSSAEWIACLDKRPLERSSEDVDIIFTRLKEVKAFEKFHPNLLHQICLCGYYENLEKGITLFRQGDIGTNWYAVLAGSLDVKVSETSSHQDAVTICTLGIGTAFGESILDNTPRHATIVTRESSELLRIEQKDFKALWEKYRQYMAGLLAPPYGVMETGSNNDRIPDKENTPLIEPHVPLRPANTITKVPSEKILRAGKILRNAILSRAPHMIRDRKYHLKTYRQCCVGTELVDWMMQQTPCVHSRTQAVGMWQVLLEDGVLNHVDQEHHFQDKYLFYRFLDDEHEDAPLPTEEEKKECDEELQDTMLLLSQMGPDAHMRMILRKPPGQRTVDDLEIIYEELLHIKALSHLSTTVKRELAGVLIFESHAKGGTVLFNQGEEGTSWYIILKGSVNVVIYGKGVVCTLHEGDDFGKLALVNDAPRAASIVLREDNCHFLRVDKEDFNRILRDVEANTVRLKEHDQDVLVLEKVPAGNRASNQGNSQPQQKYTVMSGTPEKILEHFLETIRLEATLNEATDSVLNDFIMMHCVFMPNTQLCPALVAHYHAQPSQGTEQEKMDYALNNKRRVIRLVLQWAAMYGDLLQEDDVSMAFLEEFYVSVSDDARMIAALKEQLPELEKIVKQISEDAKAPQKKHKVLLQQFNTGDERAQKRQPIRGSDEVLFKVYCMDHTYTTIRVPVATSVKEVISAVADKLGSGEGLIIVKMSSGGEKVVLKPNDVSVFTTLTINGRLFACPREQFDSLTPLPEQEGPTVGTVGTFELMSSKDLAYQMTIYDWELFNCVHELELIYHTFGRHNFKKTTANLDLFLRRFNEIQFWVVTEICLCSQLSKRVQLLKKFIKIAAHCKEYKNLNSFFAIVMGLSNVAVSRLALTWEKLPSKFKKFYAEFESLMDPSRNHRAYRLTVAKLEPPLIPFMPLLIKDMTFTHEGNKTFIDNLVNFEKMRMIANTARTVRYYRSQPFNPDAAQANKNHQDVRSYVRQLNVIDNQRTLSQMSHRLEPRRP
#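 Setup: EPAC2 100 nM, labeled Rap1B complex 250 nM, free GDP 50 uM. Compound titrations pinned in, brief spin, 5 min room temperature incubation. Kinetic fluorescence read over 30 min, normalized to 6.5 mM cAMP.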
# EPAC1 ag: qHTS for Agonist of cAMP-regulated guanine nucleotide exchange factor 3 (EPAC1): primary screen | Rap guanine nucleotide exchange factor 3 (Homo sapiens), O95398 | EPAC1 agonist qHTS, biochemical assay; response scale: 100% = response to 6.5 mM cAMP | Potency, µM (highest dose often 154 µM), for inactives: at the highest dose activation, hits mostly activators | 360,000 compounds, 0.073% hits | AID 720707, 2013; also: potency is read from the fitted curve at half-maximal effect; nearly all actives have a fitted effect of over 60% in size
#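 Multi-concentration qHTS readout: loss of Rap1B-bound BODIPY-GDP fluorescence driven by 100 nM EPAC1 with excess GDP (50 uM), monitored kinetically at room temperature; agonist response expressed relative to 6.5 mM cAMP.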
# EPAC2 antagonist: qHTS for Antagonist of cAMP-regulated guanine nucleotide exchange factor 2 (EPAC2): primary screen; Rap guanine nucleotide exchange factor 4 (Homo sapiens), Q8WZA2; 360,000 compounds, 0.18% hits; Potency, µM (top dose mostly 114 µM), without a hit: at the top dose activity, negative = inhibition, usual class: inhibitors; EPAC2 GEF exchange of Rap1B-BODIPY-GDP, fluorescence; also: potency is read from the fitted curve at half-maximal effect; % is scaled to controls: 0 for no effect and ±100 for the full control effect; nearly all actives have a fitted effect of over 45% in size
# USP1-UAF1 inh: Inhibitors of USP1/UAF1: Primary Screen. Ubiquitin carboxyl-terminal hydrolase 1 (Homo sapiens), O94782. recombinant USP1/UAF1, Ub-Rhodamine cleavage fluorescence. Potency, µM (top dose mostly 57.1 µM), for inactives: top-dose activity change, negative = inhibition, hits mostly inhibitors. 390,000 compounds, 0.23% hits; also: potency is read from the fitted curve at half-maximal effect; % is scaled to controls: 0 for no effect and ±100 for the full control effect; nearly all actives have a fitted effect of over 60% in size
#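 USP1/UAF1 complex (1 nM) preincubated 15 min at room temperature with compound, then Ub-Rho substrate (150 nM final) added. Kinetic fluorescence at 480/540 nm over 6 reads at 60 s intervals; 50 mM HEPES pH 7.8, 0.5 mM EDTA, 0.1 mg/ml BSA, 1 mM TCEP, 0.01% Tween-20.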
# LDHA inh: qHTS assay for inhibitors of human lactate dehydrogenase; L-lactate dehydrogenase A chain (Homo sapiens), P00338; 480,000 compounds, 0.15% hits; purified LDHA, NADH/diaphorase-resazurin fluorescence; hits give low values; activity change, % (values are at about 110 or 230 µM); AID 1347041, 2019; in the data active = activity change below about -30%; inconclusive = mostly about -25% to -30%;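 also: plate controls were DMSO wells for no effect and wells without enzyme for full effect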
#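 Remaining NADH was detected by diaphorase (0.133 mg/mL) converting 37 µM resazurin to fluorescent resorufin, read at 0 and 20 minutes. The preceding 5-minute room-temperature reaction used 2 nM LDHA, 0.2 mM sodium pyruvate and 0.06 mM NADH at pH 7.4.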
# EPAC1 antagonist: qHTS for Antagonist of cAMP-regulated guanine nucleotide exchange factor 3 (EPAC1): primary screen | Potency, µM (highest dose often 115 µM), for the others: top-dose activity change, negative = inhibition, actives largely listed as inhibitors | 360,000 compounds, 0.14% hits | AID 720709, 2013 | EPAC1 GEF assay, Rap1b-BODIPY-GDP exchange fluorescence;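 also: potency is read from the fitted curve at half-maximal effect; plate controls were vehicle for no effect and positive control for full effect; nearly all actives have a fitted effect of over 50% in size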
# Active calls of the source: *; ? = inconclusive; nt = not tested or not shown. A selection: hits, their analogues and other compounds. The true share with any hit is near 0.56%. Unless noted, calls follow the shape of the dose curve; as a rule, active = well fitted curve in the direction sought with a large enough effect; inconclusive = small, poorly fitted or top-dose-only effect, or another doubt; inactive = no such curve, though single readings can be large; an effect the other way counts as inactive or inconclusive.
SMILES,EPAC2 ag,EPAC1 ag,EPAC2 antagonist,USP1-UAF1 inh,LDHA inh,EPAC1 antagonist
CCCCn1c(NC(=O)c2ccco2)c(C(=O)OCC)c2nc3ccccc3nc21,5%,7%,9%,25µM*,19,?
COC(=O)C1=C(c2ccc(OCc3ccccc3)c(F)c2)C[C@@H]2CC[C@H]1N2C,13%,-7%,-15%,-24%,-3,-8%
O=P1(c2ccccc2)Nc2ccccc2N1c1ccccc1 (stereo unspecified),11%,1%,-2%,-17%,2,-9%
CC(C)NC(=O)CN(C)C(=O)c1cn(Cc2ccccc2)c2ccccc12,nt,nt,nt,nt,-10,nt
c1ccc(-n2nnnc2C2(NC3CCCCC3)CCCCC2)cc1,nt,nt,nt,nt,5,nt
O=C1NC(=O)N(c2ccccc2)C(=O)/C1=C/c1ccoc1,11%,23%,-8%,-20%,1,-7%
O=C1NC(=O)N(Cc2ccco2)C(=O)/C1=C\c1cccn1CCOc1ccc(Cl)cc1,5%,-12%,-8%,-12%,-3,50µM*
COc1cc(C(c2c(C)[nH]n(-c3ccccc3)c2=O)c2c(C)[nH]n(-c3ccccc3)c2=O)cc(OC)c1OC,6%,8%,-9%,?,9,-13%
Cc1cc(C)n2nc(C(=O)Nc3ccc(Cl)cc3C(=O)c3ccccc3F)nc2n1,nt,nt,nt,nt,1,nt
Oc1ccc(Cl)cc1Cc1ccccc1,11%,0%,?,-18%,-3,-14%
Cc1ccc(/C=C2\C(=O)NC(=S)N(c3ccccc3F)C2=O)s1,-10%,2%,-1%,-15%,-33*,?
Cc1[nH]n(-c2ccccc2)c(=O)c1C(c1cccc([N+](=O)[O-])c1O)c1c(C)[nH]n(-c2ccccc2)c1=O,1%,0%,-11%,-8%,-5,56µM*
Cc1ccc(C2=CCN(Cc3oc(CO)cc(=O)c3O)CC2)cc1,nt,nt,nt,nt,4,nt
CCN(CC)c1ccc(N=Cc2c(O)n(-c3ccccc3)c(=O)[nH]c2=O)cc1,-10%,-18%,40%,?,5,-9%
CCN(CC)c1ccc(N=Cc2c(O)n(-c3ccccc3C)c(=O)[nH]c2=O)cc1,89µM*,100µM*,9%,?,11,-1%
CCCCNC(=O)c1c(N)n(Cc2ccc3c(c2)OCO3)c2nc3ccccc3nc12,10%,8%,1%,28µM*,17,-29%
C[N+](C)(C)CC1CCCC(C[N+](C)(C)C)C1=O (stereo unspecified),0%,2%,7%,-7%,-41*,9%
Cc1nn(-c2ncnc3nc[nH]c23)c2c1C(c1ccc(C(C)C)cc1)SCC(=O)N2 (stereo unspecified),nt,nt,nt,nt,0,nt
CC(C)OCCCNC(=O)c1c(N)n(CC2CCCO2)c2nc3ccccc3nc12 (stereo unspecified),3%,6%,?,28µM*,24,?
COc1ccc(N2C(=O)NC(=O)/C(=C\c3ccc([N+](=O)[O-])s3)C2=O)cc1,-18%,-5%,-4%,16µM*,27,?
Cn1c(=O)n(C)c2cc(CNCCc3ccccc3F)ccc21,nt,nt,nt,15%,-12,nt
O=C1NC(=O)N(c2ccccc2)C(=O)/C1=C\c1ccccc1[N+](=O)[O-],2%,-4%,-2%,-6%,-35*,-13%
COc1ccccc1N1C(=O)NC(=O)/C(=C/c2ccc([N+](=O)[O-])s2)C1=O,5%,2%,-1%,32µM*,19,?
COCCCn1c(N)c(C(=O)NCCC(C)C)c2nc3ccccc3nc21,-3%,23%,?,22µM*,33,50µM*
Oc1ccc(Cl)cc1Cc1cc(Cl)ccc1O,9%,4%,79µM*,-19%,-7,-13%
SMILES,EPAC2 ag,EPAC1 ag,EPAC2 antagonist,USP1-UAF1 inh,LDHA inh,EPAC1 antagonist
O=C(O)CCCCNCc1ccc(C(=O)O)cc1,nt,nt,nt,nt,4,nt
Cc1ccc2[nH]c(C)c(C(O)CN3CCCCC3)c2c1 (stereo unspecified),nt,nt,nt,nt,1,nt
CCOc1ccccc1-n1c(O)c(C=Nc2ccc(N(CC)CC)cc2)c(=O)[nH]c1=O,100µM*,71µM*,32%,?,8,8%
CCCCn1c(NS(=O)(=O)c2ccc(C)cc2)c(C(=O)OCC)c2nc3ccccc3nc21,-8%,112µM*,-9%,?,25,?
COc1ccc(CN2C(=O)NC(=O)/C(=C\c3ccco3)C2=O)cc1,4%,-6%,2%,?,-2,50µM*
CCOc1ccc(-n2c(O)c(C=Nc3ccc(N(CC)CC)cc3)c(=O)[nH]c2=O)cc1,-192%,-12%,109%,-27%,9,9%
CCOc1ccc(N2C(=O)CC(=O)NC2=O)cc1,4%,1%,9%,-20%,-6,-9%
C[N+](C)(C)CC1CCCc2ccccc2C1=O (stereo unspecified),5%,-2%,13%,-19%,?,-10%
COc1ccc(CN2C(=O)NC(=O)/C(=C/c3ccc([N+](=O)[O-])s3)C2=O)cc1,-10%,-7%,3%,35µM*,0,40µM*
N#CC(C#N)=Cc1ccc(N2CCOCC2)cc1,-12%,-1%,6%,8%,-6,-6%
COc1ccc(/C=C2/C(=O)N(Cc3ccco3)C(=O)N(C(C)C)C2=O)cc1,-10%,-5%,40%,?,4,32µM*
CCCNC1CCCC1,nt,nt,nt,nt,-4,nt
CC/C=C(/C)C(=O)NC(C)Cc1ccc(Br)cc1 (stereo unspecified),nt,nt,nt,nt,4,nt
CCCn1c(C)c(C(=O)NC2CCCCC2)c2cc(OC)ccc21,nt,nt,nt,nt,-22,nt
Cc1cc(C=C(C#N)C#N)ccc1N1CCCC1,100µM*,?,7%,?,-6,2%
CCOc1ccccc1N1C(=O)CC(=O)NC1=O,20%,0%,1%,0%,-30*,-6%
COc1ccc(CN2CCN(C(=O)COc3ccc4ccccc4c3)CC2)cc1OC,nt,nt,nt,nt,5,nt
CSc1nc(N)c2c(n1)OC(N)=C(C#N)C2c1cc(Br)ccc1F (stereo unspecified),nt,nt,nt,nt,-6,nt
